Source: PubChem BioAssay (EPA / NIEHS)
Activity calls are given as the source filed them. The calls were made as follows: active = hit-call score of the fitted dose curve at least 0.9, where 1 is the maximum; inactive = score below 0.9.

Assay: CCTE_Harrill_HTTr_Apoptosis_MCF7: CCTE's 6-hour Apoptosis Assessment for the High-Throughput Transcriptomics (HTTr) Platform, in MCF-7 cells cultured in DMEM + 10% fetal bovine serum, Harrill Lab (AID 2284011)
Text: This is a cell-based assay that evaluates apoptosis using high content imaging to evaluate activation of caspase-3/7 using the CellEvent Caspase 3/7 Green detection reagent in 384-well format.One of seven assay components measured from the CCTE_Harrill_HTTr_Apoptosis assay. This was part of a full screening experiment. This is a cell-based assay that evaluates apoptosis in MCF-7 cells cultured in DMEM + 10% fetal bovine serum. High content imaging is used to evaluate activation of caspase-3/7 using the CellEvent Caspase 3/7 Green detection reagent. Measurements are taken at 6 hours after chemical dosing in 384-well format.The assay component endpoint CCTE_Harrill_HTTr_Apoptosis_MCF7 was analyzed with bidirectional fitting relation to DMSO as the negative control and baseline of activity. Using a type of viability reporter, gain-of-signal activity can be used to evaluate activation of caspase-3/7 using the CellEvent Caspase 3/7 Green detection reagent to understand changes in apoptosis. To generalize the intended target to other relatable targets, this assay endpoint is annotated to cell cycle, where the subfamily is apoptosis.
Chemicals were tested in MCF7 cells in an eight point dilution series with a six hour exposure duration.

SMILES	outcome	AC50
Oc1cccc2cccnc12	inactive	
C[C@@H](Oc1ccc(Cl)cc1Cl)C(=O)O	inactive	
Clc1ccc(COC(Cn2ccnc2)c2ccc(Cl)cc2Cl)cc1 (stereo not given)	inactive	
CNC	inactive	
CCC(=O)C(CC(C)N(C)C)(c1ccccc1)c1ccccc1 (stereo not given)	inactive	
CC(Br)C(=O)O (stereo not given)	inactive	
COc1ccc(C(O)(c2cncnc2)C2CC2)cc1 (stereo not given)	inactive	
CCCCCCCCc1ccc(O)cc1	inactive	
O=C(Nc1ccc2[nH]ccc2c1)c1cc2cc(F)ccc2n1Cc1cccc(F)c1	inactive	
O=[N+]([O-])c1ccc(O)c([N+](=O)[O-])c1	inactive	
ClC(Cl)=C(Cl)C(Cl)=C(Cl)Cl	inactive	
O=[N+]([O-])c1ccc2c3c(cccc13)CC2	inactive	
Clc1ccc(C2(Cn3cncn3)CC(Br)CO2)c(Cl)c1 (stereo not given)	inactive	
NC(=O)O	inactive	
CN(C)P(=O)(N(C)C)N(C)C	inactive	
O=C(O)C(F)(F)C(F)(F)C(F)(F)C(F)(F)C(F)(F)C(F)(F)C(F)(F)C(F)(F)C(F)(F)C(F)(F)F	inactive	
CCOP(=S)(OCC)Oc1nc(Cl)c(Cl)cc1Cl	inactive	
Cc1ccc(N)cc1Cl	inactive	
CC1(C)Cc2cccc(O)c2O1	inactive	
CCC(=O)c1ccccc1	inactive	

SMILES	outcome	AC50
O=C(O)C(F)(F)C(F)(F)C(F)(F)C(F)(F)C(F)(F)C(F)(F)F	inactive	
CN(CCCC(=O)c1cccnc1)N=O	inactive	
O=C(Cc1ccccc1)c1ccccc1	inactive	
CCNc1nc(NC(C)(C)C)nc(SC)n1	inactive	
C=CC#N	inactive	
Oc1ccc(-c2ccccc2)cc1	inactive	
CCCCCCCCC(=O)NCc1ccc(O)c(OC)c1	inactive	
Oc1c(I)cc(I)cc1I	inactive	
C[C@H]1CCCC(=O)CCC/C=C/c2cc(O)cc(O)c2C(=O)O1	inactive	
[O-][Cl+2]([O-])O	inactive	
C=C(C)C(=O)[O][Sn]([CH2]CCC)([CH2]CCC)[CH2]CCC		11 µM (active)
O=c1[nH]c(=O)[nH]c(=O)[nH]1	inactive	
COc1ccc(C=O)cc1OC	inactive	
CCN1CCC2(CC1)COc1cc3c(cc12)N(C(=O)c1ccc(-c2ccc(-c4nnc(C)o4)cc2C)cc1)CC3		60.3 µM (active)
Cc1cc(Cl)ccc1O[C@H](C)C(=O)O	inactive	
CCOC(=O)Nc1cccc(OC(=O)Nc2ccccc2)c1	inactive	
CC(=O)OC(c1ccccc1)C(Cl)(Cl)Cl (stereo not given)	inactive	
COC(=O)Cc1ccccc1	inactive	
Cc1ccccc1C(=O)Nc1cccc(OC(C)C)c1	inactive	
COP(=O)(OC)OC	inactive	
